This note sets out measurements from PubChem BioAssay (Tox21).

Each structure is given as a SMILES string. Inconclusive results are not listed. Entries that show only a call come without a potency. The source made the active and inactive calls. The call rests on the fitted dose curve; in most records, active means well fitted cell-killing curve with a large enough effect in the repeat runs; inconclusive means weak or mixed curves, or effect the other way; inactive means flat fitted curve, though single readings scatter.

The nature of the test: qHTS assay to identify small molecule antagonists of the estrogen receptor alpha (ER-alpha) signaling pathway using the BG1 cell line - cell viability counter screen (AID 743081).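 Further: compound given together with 17beta-estradiol as the ER stimulus; nearly all actives have a fitted effect of over 45% in size.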 The following applies: BG1Luc4E2 viability, CellTiter-Fluor, 22 h; series mostly up to 70.3 µM. Background: Quantitative high-throughput screening tests each substance at several concentrations.
As for `C=N[C@@H](C(=O)N[C@@H]1C(=O)N2[C@@H]1SC(C)(C)[C@@H]2C(=O)O)c1ccccc1`, the Potency entry was “inactive”. As for `O=C(O)/C=C/C(=O)Nc1ccc(S(=O)(=O)Nc2nccs2)cc1`, the Potency result is “inactive”. For the compound `O=c1[nH]c(=O)n([C@H]2C[C@H](O)[C@@H](CO)O2)cc1/C=C/Br`, the Potency entry is “inactive”. Next, `C[C@H](O)CN(C)C`: “inactive”; `O=C1CC[C@@H](C(=O)N[C@H]2C[C@@H]2c2ccccc2)N1`: “inactive”. Next, `CC(C)C[C@H](NC(=O)[C@@H](COC(C)(C)C)NC(=O)[C@H](Cc1ccc(O)cc1)NC(=O)[C@H](CO)NC(=O)[C@H](Cc1c[nH]c2ccccc12)NC(=O)[C@H](Cc1cnc[nH]1)NC(=O)[C@@H]1CCC(=O)N1)C(=O)N[C@@H](CCCN=C(N)N)C(=O)N1CCC[C@H]1C(=O)NNC(N)=O`: “inactive”. As to `NC[C@H]1O[C@H](O[C@H]2[C@H](O)[C@@H](O[C@H]3O[C@H](CO)[C@@H](O)[C@H](N)[C@H]3O)[C@H](N)C[C@@H]2N)[C@H](N)C[C@@H]1O`, the Potency entry was “inactive”. For the compound `FC(F)(F)COCC(F)(F)F`, the Potency result is “inactive”. Turning to `NCC[C@H](O)C(=O)N[C@@H]1C[C@H](N)[C@@H](O[C@H]2O[C@H](CN)CC[C@H]2N)[C@H](O)[C@H]1O[C@H]1O[C@H](CO)[C@@H](O)[C@H](N)[C@H]1O`, the Potency result is “inactive”. With `CC(C)Cc1ccc([C@H](C)C(=O)O)cc1`, the Potency entry was “inactive”. As for `O=P(O)(O)C(O)(Cn1ccnc1)P(=O)(O)O`, the entry is “inactive”; as for `NCC(O)CC(=O)O` (stereo not drawn), “inactive”; as for `CNCC(=O)N[C@@H](CCCN=C(N)N)C(=O)N[C@H](C(=O)N[C@@H](Cc1ccc(O)cc1)C(=O)N[C@H](C(=O)N[C@@H](Cc1cnc[nH]1)C(=O)N1CCC[C@H]1C(=O)N[C@@H](C)C(=O)O)C(C)C)C(C)C`, “inactive”.
